Measured values taken from PubChem BioAssay AID1159506 (National Center for Advancing Translational Sciences (NCATS), 2015).
In all, about 59,000 sequences were measured (the read-out: median about -0.00055, lowest 2% from about -2 on). Shown is part of a subset that was picked to be rich in the lowest values.

Test: Identification of proteins required for the processing of the EWS-FLI1 nascent transcript;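 further: robust z of luciferase light less the median z of siRNAs with the same seed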
Conditions: TC32 Ewing sarcoma NR0B1-luc vs CMV-luc (EWS-FLI1 target promoter against control promoter), 48 h; screened at 20 nM (by protocol)
Method: Ewing sarcoma (ES) cells depend on the EWS-FLI1 fusion transcription factor for cell survival. Using an assay of EWS-FLI1 activity and genome-wide siRNA screening we have identified proteins required for the processing of the EWS-FLI1 nascent transcript. Parallel genome-wide siRNA-mediated RNAi screens were conducted in Ewing sarcoma TC32 cell lines expressing a luciferase (luc) reporter protein driven by either the promoter of the EWS-FLI1 target gene NR0B1 (TC32-NR0B1-luc) or the CMV promoter (TC32-CMV-luc). Luciferase activity was assessed 48 hours post siRNA-transfection.
Twenty microl of serum-free media containing Lipofectamine RNAiMax (0.05 microl) was added to wells containing siRNA (0.8 pmol). Lipid and siRNA were allowed to complex for 45 min at ambient temperature before addition of 600 cells in RPMI-1640, 20% FBS to yield final transfection mixtures containing 20 nM siRNA in RPMI-1640, 10% FBS. Luciferase expression was measured using OneGlo (Promega, Madison, WI). The genome-wide screening campaign was conducted using Ambion's human genome library version 4.1 (Ambion, Austin TX). This library targets approximately 21000 human genes, three siRNAs per gene. Each siRNA is arrayed in an individual well of a 384-well plate. Parallel transfections were conducted in TC32-NR0B1-luc and TC32-CMV-luc cell lines and luciferase expression (OneGlo, Promega) was assayed 48 h later on a PerkinElmer Envision 2104 Multilabel plate reader (PerkinElmer, Waltham, MA). Qiagen's AllStars Negative control was incorporated on all screening plates for normalization (16 wells per plate). Qiagen, Germantown, MDsiGL4 was incorporated as a positive transfection control (16 wells per plate) on all plates. […] The raw luciferase data for the NR0B1- and CMV-luc screens were normalized and z-score-MAD transformed using standard methods (Chung et al., 2008). The miRNA-like seed sequence of every siRNA was determined and the median z-score for all siRNA sequences with the same seed sequence was calculated. This z-score was subtracted from the z-score associated with each siRNA with that seed sequence to generate a seed-adjusted z-score value (Z) that was used when the results for the three siRNAs corresponding to each gene were compared (Marine et al., 2012)

Sequence	seed-corrected z-score
AGUGUCUCUACUCAGGUUC against CSF2	1.91
UCUUCGUCUGGGUCGUUUG against SIGLEC6	-0.384
UUGGGAUUCAGGUUCCGCU against TCF3	-0.377
UCAGGAUCUGUGGAUACUG against COPB2	-2.55
UGUUGUCGCAGUGAGGAGC against KIAA0141	-2
UUUGGUGACUGGACCGUUC against TRIM24	-0.553
UACAUAGAAGGUGUUGGGC against CD81	0.0377
AAUCUUGUUAUGCUCAUGG against ZBTB47	-0.317
AAGGAUAUUAAGAAGAAUC against ARMCX1	0.793
UGCACGAUCCGUUUGCUUC against RNASE11	-0.108
AUCAUUAUCCUUCUCAUCC against IRF6	-0.561
UCAUGGUCCGAAGCUGGUG against LHX2	-2.03
UAACAUAAUUAUAACCUCC against ZNF716	0.757
UUGAGGAUACAGCACAGCC against SERPINI1	-0.491
UUCAUGUCCACGUUGACCA against PLCD3	-0.387
UACGGUAUGACUUUCGUUG against RPL23	-2.37
UUCAGUUGAAUUCCAAAGG against ARHGAP28	0.997
UCAGAGCGAUUUUCAGUAC against KCTD21	0.306
UUAAAUACAGCUCCUGUUA against AQP11	0.0289
UAAUCUUUAUUGUCACUAG against GRB7	-0.659
UGAGGUCCACGAUAUCUAG against PYDC1	0.555
UUCUCAUCAAACUCUACAC against OLFML3	0.213
UUUAGCAACAGAGUCCACC against MAP2K6	0.538

Sequence	seed-corrected z-score
UUUGCUCCCUUCACUCUGC against DVL1	0.689
UUCUGACCAAGCAAACUCG against SF3B1	-2.7
UAGGCAUCGAUGUGGAAGC against TELO2	2.04
UUUCUUCAAGGCAGUUUGC against SRGN	-1.36
UAAUCUUCAUACGCAGUGC against HNRNPR	0.713
UUAGAGUUUGCGAAGCAGG against PSG11	0.96
AAUGAAAUAGUGCUGUUUG against KCTD1	0.318
UCUAGAUCAUGAAUGCUCC against ZNF25	1.08
UACCAGUCAGGGUCUUCAC against UBC	-8.62
UUAGCAUGAUGAUCAAGGC against LIN28B	0.22
AAUAAAUCCAUCCUUGUUC against GUCA1C	-0.429
UUCUAUGCAAUCCAAAACC against DGKB	0.554
UUGCCUAUCAGUAGCAGUU against RAB3D	-2.07
UUAGGGAUGAACCAAGGCA against ATP6V0E1	0.122
UAUAAAUCAACGGAUUCAG against OR5I1	0.416
UUAGUUGCACCCAAAUCCA against CCDC17	-2.22
UGAAGGGAUAGUUUCUCUG against FZD10-AS1	-0.829
AAACUGGUUGGAGUUGUUG against ITGB2	0.512
AACUCUGCGAACACGGCCU against AQP5	-2.17
UCUCGAAUGAGAAUGCUCC against CSTF3	-0.0852
UUCUUGAUGAUCUUUAGCU against LONP1	0.0484
UUGCCGUAGACAGCAUGGG against GPR173	-0.733
UUAGUGGUCAUGGGCUUCC against GTF2F1	-0.176

Sequence	seed-corrected z-score
AAAUAAUCCUGUCUACUCC against BOD1	0.629
AAACUUCACUGUUACUUGG against LYSMD1	-0.262
UGAACUUGCACACUUGAGU against KLK7	0.253
AAAGUACUCCGUAUUUCCC against SLC35D2	-1.42
UUUCGUUGGACUUACUUGG against SPP1	-0.831
AGUUGUCCAACCAAUAGUC against EDRF1	-3.95
UAGAAAGUCUUUACUAUGU against PIGA	-1.02
UAUGGUGUUGAGCUCAGCG against SLC12A3	0.228
AAUGGAUGCAGUGUCAAGC against PAK1IP1	1.75
UAAGCAUCUCACAAAAUCG against MITD1	-0.778
AAUUCUUUUUGUCUGGAUC against PRSS35	0.405
UCUAUGUCUCAGGUACUGC against CCDC15	0.12
UUAAUCUUCAUCGUAAUAG against ZPLD1	-0.649
UGAGUAGAUGAUCUUGUCG against GNA11	0.913
UUCUCGAUGCUUGUGGUUU against DMBX1	-0.553
UACUGAUUCACAAUGACCU against RNF208	-0.361
AUUCGGAUUUGGGUCGUGC against PCDHGB2	0.36
AAGCUUUUUAUUGGAGUUC against ZNF852	1.01
UAUGAAUCCAGAUUGAACU against CXCL1	0.898
UUUGGCAAGACUUAACUUG against SCGB1D2	0.678
UGUUGGAUAAGGUUAGAAC against ZNF34	0.0223
UUUCUUAGAAAUGAGGUGA against OVOL1	-0.287
UACAGAUCCGCGAUGUACU against RCN3	0.823

Sequence	seed-corrected z-score
UUCGUUGCAAAUCCCAUGC against SPTLC2	-3.22
AAAUCCACAAUCCAGGGAG against SPATA31E2P	0.176
UACAUAGCUGCAUAGACAC against PLPPR5	-2.18
AGAUCUAUUGUGAACAGCC against FLT3	-0.0495
UAUGUGAUUCUGGUGCUUG against LEMD1	0.794
UAGGGUUUGCCUUCGUGCU against CRIP1	-3.24
UUCUAGAUUAUUAUAGGAC against LRFN5	-0.0413
UCUGUGAGCAGUUUCCACU against SOX21	-2.74
UGUGGUCAAAGAGGAGAUG against SH3TC2	-2.8
UUUCCGAUGAUGGUAACCA against OR7C2	0.217
UACAGGUAGACCUCGUGGG against UPK3A	0.24
UCUGUGUAGCUCGGACACC against OR7E24	-0.966
UUCUGAAACAAGCCCUUGC against CCDC103	-2.08
UCCAGUUCUCCGGUGAUCU against SYNE3	0.481
UUAUGGGCUCUGAUGACCG against DIP2C	0.0672
UGGUAUAUAAGGGAUGAGC against ZNF611	-2.07
UCUAUUACUUUCACAAUGC against KDM6A	-0.344
UGAAGUAAUGGUGAGAGGG against CRYAB	0.664
UCAGUUUUAGGAUAUAUAC against USP46-AS1	0.575
UAUCCAGUACGUGAGGCCC against LRP5L	-1.82
AUGGUAGACACCUUAGUUC against RPL7P23	-2.39
UUUCCUCUUAGUCAACUUC against CHIC1	-0.602
UUAGAUACGACAUAAGCAG against PGAP1	0.122

Sequence	seed-corrected z-score
UUCACGUUCAUUGCAGUCU against RAB5C	-1.4
UUCGUUAUCAAUGCAGUAG against TUBB4B	-1.5
UCAGGGCAAAGUGGGAUGA against OXER1	-2.06
UCAUCUUCUUCCGUUGCCG against PPP1R1A	0.273
AUCGGUAUAGUUGAUGCAC against SCN10A	0.0881
UUCCUUCUCGUCGUCGUAG against SERPINH1	-0.218
AGUACUACAAACCAAAUCC against FAM35A	-0.242
UUCUUCAUCAGAUGGUUCC against SF3B2	-3.21
UGUCUUCGCACUCUUAUCC against IFRD1	-2.25
UGAACAGUCGCCGCUCUCU against ZNF418	0.482
UUGCAAUGCAUGGUGCACC against FAM136A	-1.35
UCACUUACAAAGCUCAGAG against LUZP1	-1.94
UGUUGUCAAAACCACUGCC against CTBP1	-1.98
UUUCCUUUGGUUGUUAAUG against FDX1	-0.575
UUCGGUGUCAAUAACUGUG against BCAS3	-1.77
UCAGGUAGAACACUUUGCU against YWHAG	0.113
UGACGUGACAAGCUGAAUG against ALYREF	-0.554
UUUCAGCUUAGGAAAGGCA against KRTDAP	-4.29
UUGCCUAUCUGGUUGAUGG against MATN1	-0.472
AGACAUAACACCUUCUUCA against RPL10A	-2.86
UUCCAUGUAACCGUCGUUC against SHE	-0.285
UAUUGUAAGAGUACACGUC against IGSF5	-0.00495
AAAAGUCCAAACAAUACCC against GPR156	-0.327

Sequence	seed-corrected z-score
AAAGUCUCCAGUUAAUAGC against MRPL46	1.41
UUCUUGAGAAGCAGGUUCU against STAT6	-0.716
UACUAUGUCUUCAAGAUCC against CD99L2	0.481
UAUAGGUCAGGCAACCUUG against ATP11AUN	-0.763
UUUACGUCCAAAGUAGCAC against SEC23B	-0.0983
UAAGGGUCCUUCCAUGGCC against PVRIG	0.201
UGGGUAUACAGUCAUCAUC against SLC38A9	-2.9
UGGUUGUUAAAGGUCAUGG against HIPK2	-2.07
UCUGGAACUAUUUACUCGG against NEMP1	-14.8
AAUGGUAGAACAUCCCUGC against RIN2	-0.24
UCAUUUCUAAGACCGCAUG against HNRNPUL1	-0.605
UGACCAUCCAGAAGUAGUU against SPHK1	-0.911
UCAGGUGCUCCAAGUACUG against TMEM201	-2.21
UUCUUUAUCUCGAUGAUGC against FAM117B	-3.46
AAACCUUCCGGUUUAGAUG against KCNH5	-0.00192
AAUUGUUCACUGACCAGGC against WNT8A	-0.645
UACGUCAAACGGAACUUCC against LRPPRC	-0.194
UCAAGUUCUAUGAGAUUGG against ARRB1	0.195
